# From the supplement of paper PMC8728848
# Only a selection was taken, and the strongest signals are over-represented in it overall.
# B1: Arath Fbox (Arabidopsis thaliana), NP_178341.1 (protein)
# chain: EFTWGRKRRVKSESSPFDSFPEDCISYIISFTNPRDACVAATVSKTFESTVKSDIIWEKFLPADYESLIPPSRVFSSKKELYFSLCNDPVLFDDDKKSVWLEKASGKRCLMLSAMNLSIIWGDNPQYWQWIPIPESRFEKVAKLRDVCWFEIRGRTNTRVLSPRTRYSAYIVFKGVDKCYGFQNVAIEAAVGVVGQEPSRRLICFSEAIRRGRRNVVKPKQREDGWMEIELGEFFNDGGIMDNDEIEMSALETKQLNRKCGLIIQGIEIRPAKILAAAAASFLEQKLISEEDLNSAVDHHHHHH
# What was measured:
# Assay in all cases: glycan array binding signal (z-score within array); higher = stronger binding
# Details in all cases: glycan notation: IUPAC condensed, linker removed
# [1] = molecular target: Fuc(a1-2)Gal(b1-3)GalNAc(a1-3)[Fuc(a1-2)]Gal(b1-4)Glc
# Procedure, shortened: (§1)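 The Consortium for Functional Glycomics database supplied 3228 glycan arrays, of which those lacking an available protein sequence were dropped. The binding signal, a within-array Z-score, was averaged across arrays of the same protein sequence and across linkers. Negative scores can be read as non-binding.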
# [2] = molecular target: Fuc(a1-2)Gal(b1-3)GalNAc(b1-4)[Neu5Ac(a2-3)]Gal(b1-4)Glc
# Procedure, shortened: as §1
# [3] = molecular target: Fuc(a1-2)Gal(b1-3)GlcNAc(b1-3)[Neu5Ac(a2-6)Gal(b1-4)GlcNAc(b1-6)]Gal(b1-4)Glc
# Procedure, shortened: as §1
# [4] = molecular target: Fuc(a1-2)Gal(b1-4)GlcNAc
# Procedure, shortened: as §1
# [5] = molecular target: Fuc(a1-2)[Gal(a1-3)]Gal(b1-3)GlcNAc(b1-6)GalNAc
# Procedure, shortened: as §1
# [6] = molecular target: Fuc(a1-2)[Gal(a1-4)]Gal(b1-4)GlcNAc
# Procedure, shortened: as §1
# [7] = molecular target: Fuc(a1-2)[GalNAc(a1-3)]Gal(b1-3)GlcNAc(b1-6)GalNAc
# Procedure, shortened: as §1
# [8] = molecular target: Fuc(a1-2)[GalNAc(a1-3)]Gal(b1-4)GlcNAc
# Procedure, shortened: as §1
# [9] = molecular target: Fuc(a1-2)[GalNAc(a1-3)]Gal(b1-4)GlcNAc(b1-3)Gal(b1-4)GlcNAc
# Procedure, shortened: as §1
# [10] = molecular target: Fuc(a1-2)[GalNAc(a1-3)]Gal(b1-4)GlcNAc(b1-6)GalNAc
# Procedure, shortened: as §1
# [11] = molecular target: Gal(a1-3)Gal(b1-3)GlcNAc
# Procedure, shortened: as §1
# [12] = molecular target: Gal(a1-3)Gal(b1-3)[Fuc(a1-4)]GlcNAc(b1-2)Man(a1-3)[Gal(a1-3)Gal(b1-3)[Fuc(a1-4)]GlcNAc(b1-2)Man(a1-6)]Man(b1-4)GlcNAc(b1-4)GlcNAc
# Procedure, shortened: as §1
# [13] = molecular target: Gal(a1-3)Gal(b1-4)[Fuc(a1-3)]GlcNAc(b1-2)Man(a1-3)[Gal(a1-3)Gal(b1-4)[Fuc(a1-3)]GlcNAc(b1-2)Man(a1-6)]Man(b1-4)GlcNAc(b1-4)GlcNAc
# Procedure, shortened: as §1
# [14] = molecular target: Gal(a1-4)Gal(b1-4)GlcNAc(b1-2)Man(a1-3)[Gal(a1-4)Gal(b1-4)GlcNAc(b1-2)Man(a1-6)]Man(b1-4)GlcNAc(b1-4)GlcNAc
# Procedure, shortened: as §1
# [15] = molecular target: Gal(b1-3)GlcNAc(a1-6)Gal(b1-4)GlcNAc
# Procedure, shortened: as §1
# [16] = molecular target: Gal(b1-3)GlcNAc(b1-2)Man(a1-3)[Gal(b1-3)GlcNAc(b1-2)Man(a1-6)]Man(b1-4)GlcNAc(b1-4)[Fuc(a1-6)]GlcNAc
# Procedure, shortened: as §1
# [17] = molecular target: Gal(b1-3)GlcNAc(b1-3)Gal(b1-4)[Fuc(a1-3)]GlcNAc
# Procedure, shortened: as §1
# [18] = molecular target: Gal(b1-3)[Fuc(a1-4)]GlcNAc(b1-2)Man
# Procedure, shortened: as §1
# [19] = molecular target: Gal(b1-4)GlcNAc(b1-2)Man(a1-3)Man(b1-4)GlcNAc(b1-4)GlcNAc
# Procedure, shortened: as §1
# [20] = molecular target: Gal(b1-4)GlcNAc(b1-2)[Gal(b1-4)GlcNAc(b1-4)]Man(a1-3)[GlcNAc(b1-4)][Gal(b1-4)GlcNAc(b1-2)Man(a1-6)]Man(b1-4)GlcNAc(b1-4)GlcNAc
# Procedure, shortened: as §1
# [21] = molecular target: Gal(b1-4)GlcNAc(b1-3)Gal(b1-3)GalNAc
# Procedure, shortened: as §1
# [22] = molecular target: Gal(b1-4)GlcNAc(b1-3)Gal(b1-4)GlcNAc(b1-2)Man(a1-3)[Gal(b1-4)GlcNAc(b1-3)Gal(b1-4)GlcNAc(b1-2)Man(a1-6)]Man(b1-4)GlcNAc(b1-4)[Fuc(a1-6)]GlcNAc
# Procedure, shortened: as §1
# [23] = molecular target: Gal(b1-4)GlcNAc(b1-3)Gal(b1-4)GlcNAc(b1-2)[Gal(b1-4)GlcNAc(b1-3)Gal(b1-4)GlcNAc(b1-6)]Man(a1-6)[Gal(b1-4)GlcNAc(b1-3)Gal(b1-4)GlcNAc(b1-2)Man(a1-3)]Man(b1-4)GlcNAc(b1-4)GlcNAc
# Procedure, shortened: as §1
# [24] = molecular target: Gal(b1-4)GlcNAc(b1-3)Gal(b1-4)GlcNAc(b1-3)Gal(b1-4)GlcNAc(b1-2)[Gal(b1-4)GlcNAc(b1-3)Gal(b1-4)GlcNAc(b1-3)Gal(b1-4)GlcNAc(b1-6)]Man(a1-6)[Gal(b1-4)GlcNAc(b1-3)Gal(b1-4)GlcNAc(b1-3)Gal(b1-4)GlcNAc(b1-2)Man(a1-3)]Man(b1-4)GlcNAc(b1-4)[Fuc(a1-6)]GlcNAc
# Procedure, shortened: as §1
# [25] = molecular target: Gal(b1-4)GlcNAc(b1-3)Gal(b1-4)GlcNAc(b1-3)Gal(b1-4)GlcNAc(b1-3)Gal(b1-4)GlcNAc(b1-2)[Gal(b1-4)GlcNAc(b1-3)Gal(b1-4)GlcNAc(b1-3)Gal(b1-4)GlcNAc(b1-3)Gal(b1-4)GlcNAc(b1-6)]Man(a1-6)[Gal(b1-4)GlcNAc(b1-3)Gal(b1-4)GlcNAc(b1-3)Gal(b1-4)GlcNAc(b1-3)Gal(b1-4)GlcNAc(b1-2)Man(a1-3)]Man(b1-4)GlcNAc(b1-4)[Fuc(a1-6)]GlcNAc
# Procedure, shortened: as §1
# [26] = molecular target: Gal(b1-4)GlcNAc(b1-3)Gal(b1-4)GlcNAc(b1-3)Gal(b1-4)GlcNAc(b1-3)Gal(b1-4)GlcNAc(b1-3)Gal(b1-4)GlcNAc(b1-2)Man(a1-3)[Gal(b1-4)GlcNAc(b1-3)Gal(b1-4)GlcNAc(b1-3)Gal(b1-4)GlcNAc(b1-3)Gal(b1-4)GlcNAc(b1-3)Gal(b1-4)GlcNAc(b1-2)Man(a1-6)]Man(b1-4)GlcNAc(b1-4)GlcNAc
# Procedure, shortened: as §1
# [27] = molecular target: Gal(b1-4)GlcNAc(b1-3)Gal(b1-4)GlcNAc(b1-3)GalNAc
# Procedure, shortened: as §1
binder,measurement,setting,value
B1,glycan array binding signal (z-score),[1],-0.513
same,glycan array binding signal (z-score),[2],-0.123
same,glycan array binding signal (z-score),[3],-0.599
same,glycan array binding signal (z-score),[4],0.005
same,glycan array binding signal (z-score),[5],0.025
same,glycan array binding signal (z-score),[6],0.262
same,glycan array binding signal (z-score),[7],-0.626
same,glycan array binding signal (z-score),[8],-0.433
same,glycan array binding signal (z-score),[9],-0.64
same,glycan array binding signal (z-score),[10],-0.711
same,glycan array binding signal (z-score),[11],12
same,glycan array binding signal (z-score),[12],3.32
same,glycan array binding signal (z-score),[13],0.161
same,glycan array binding signal (z-score),[14],0.198
same,glycan array binding signal (z-score),[15],0.001
same,glycan array binding signal (z-score),[16],3.36
same,glycan array binding signal (z-score),[17],-0.717
same,glycan array binding signal (z-score),[18],2.33
same,glycan array binding signal (z-score),[19],-0.673
same,glycan array binding signal (z-score),[20],-0.348
same,glycan array binding signal (z-score),[21],-0.431
same,glycan array binding signal (z-score),[22],3.33
same,glycan array binding signal (z-score),[23],2.73
same,glycan array binding signal (z-score),[24],2.13
same,glycan array binding signal (z-score),[25],2.36
same,glycan array binding signal (z-score),[26],2.6
same,glycan array binding signal (z-score),[27],0.46
